Molecules are shown by their SMILES. The panel holds about 83,000 compounds, 20% with a hit somewhere; the sample as a whole holds those more often.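 Percent growth is the endpoint: 0 to 100 indicates growth inhibition (40 means 60% inhibition), 0 means no net growth, and negative values indicate cell death.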 Values without a mark were called inactive. Calls of active or inactive are those of the source. The calls were made as follows: active = growth percent below 10; inactive = the rest.

The test system of this assay is HL-60(TB) leukemia. The assay is described as follows: NCI-60 one-dose screen, 48 h (100 = growth as untreated, 0 = no growth, -100 = all killed). The note with it: 10 µM unless noted.
For `O=C(Nc1ccccn1)[C@H](O)[C@@H](O)C(=O)N1CCOCC1`, the growth is 116%. Take `COc1cc(NC(=O)c2cc3ccccc3cc2O)c(OC)cc1Cl`: the growth is -29.2% (active). Consider `Cc1nc2cccc(NCCCCC(=O)NO)c2c(=O)n1-c1ccccc1`, for which the growth was 42.8%. As to `COc1ccc(-n2ncc3c2ccc2cc(S(=O)(=O)c4ccccc4)c(=O)n(C)c23)cc1`, the growth is 110%. With `NC(=N\N=C/c1ccccc1[N+](=O)[O-])/C(N)=N\N=C/c1ccccc1[N+](=O)[O-]` the figure was 105%; with `O=C(O)c1ccc(Nc2ncc3c(n2)-c2ccc(Cl)cc2C(c2c(F)cccc2F)=NC3)cc1`, 22.6%. With `COc1ccc(C2=NN(C(C)=O)C(c3ccc(Oc4ccnc5cc(Cl)ccc45)c(OC)c3)C2)cc1` (stereo not given) the figure was 78.4%. Turning to `CC(C)(CCc1ccccn1)C(=O)CCCc1ccccn1`, the growth is 103%. For `CC1Cc2c(Cl)ncnc2N(C)c2ccccc21` (stereo not given), the growth is 11.8%. Take `C#C[C@]1(O)CC[C@H]2[C@@H]3CC=C4c5sc(N=C(N)N)nc5CC[C@]4(C)[C@H]3CC[C@@]21C`: the growth was -44.8% (active). As to `COC1=CC(=O)c2c(O)c3c(c(O)c2C1=O)CC(C)(O)OC3` (stereo not given), the growth was -57.1% (active).

Consider `COC(=O)c1c2c(n3ccccc13)C(=O)c1ccccc1C2=O`, for which the growth is 58.6%. In the case of `O=C(CSc1nnc(-c2cc(-c3ccccc3)nc3ccccc23)n1-c1ccccc1)Nc1ccc(C(=O)/C=C/c2ccc(Cl)cc2)cc1`, the growth was 89%.

Take `COc1ccc(-c2nnc(-c3ccc4c(c3)nc(-c3ccccc3)n4C3CCCCC3)o2)cc1`: the growth was 17.2%. Next, `N#C/C(=C\c1ccc(-c2cccc(Cl)c2)o1)C(=O)Nc1ncc(Cc2ccc(Cl)cc2)s1`: 83.9%; `CNC(=O)c1cc(Oc2ccc3c(c2)sc2nc(-c4ccc(Cl)cc4)cn23)ccn1`: 88.4%; `O=C1NCC(c2cc3ccccc3[nH]c2=O)Nc2ccccc21` (stereo not given): 95.7%. Consider `CC1(C(=O)O)CCC(N)(C(=O)O)C1(C)C` (stereo not given), for which the growth was 101%. With `C[C@]12CCc3nc(Nc4cccc(O)c4)sc3C1=CC[C@@H]1[C@@H]2CC[C@]2(C)/C(=N\NC(N)=S)CC[C@@H]12` the figure was 10.9%; with `CCOC(=O)c1cc(N)nc2ccccc12`, 104%. For the compound `CC(=O)OC1Oc2cc(C)c(C)cc2-c2oc(=O)c(-c3ccccc3)cc21` (stereo not given), the growth was -39.1% (active). With `CC(C)(C)c1ccc(S(=O)(=O)O)s1`, the growth is 82.5%. Consider `O=C1/C(=C\c2cn(-c3nc(N4CCOCC4)nc(N4CCOCC4)n3)c3ccccc23)c2ccccc2N1c1c(Cl)cccc1Cl`, for which the growth is 64.7%.

For `CCCCC#Cc1c(I)n(C2OC(CO[Si](C)(C)C(C)(C)C)C3OC(C)(C)OC32)c(=O)[nH]c1=O` (stereo not given), the growth is -29.4% (active).

With `CCn1c(-c2nonc2Nc2ccc(OC)cc2)nc2ccccc21`, the growth was 128%. For the compound `Cc1nc(Nc2ccccn2)sc1C(=O)/C=C/c1ccc(Br)cc1`, the growth was 41.7%.

For the compound `NC(=Nc1ccccc1)SCCCSC(N)=Nc1ccccc1`, the growth was 82.6%.

With `COc1c(B(O)O)cccc1-c1nc2ccc3[nH]ncc3c2c2c1CCCC2`, the growth was -28.1% (active). In the case of `COc1ccc(S(=O)(=O)n2c3ccccc3n3ncc(-c4nnc(C)o4)c23)cc1`, the growth was 12.2%.

As to `CCN(CC)CCCOc1cccc2c1C(=O)c1cccc(OCCCN(CC)CC)c1C2=O`, the growth was 30.3%. In the case of `O=[N+]([O-])CC(O)c1ccccc1` (stereo not given), the growth was 99.4%. Next, `CN(C)c1ccc(Cc2cc(-c3ccccc3)nn(C/C(=N/O)c3ccccc3)c2=O)cc1`: 54.3%; `Cc1cc(C)cc(NCCC#N)c1`: 84.9%; `CCCc1cc2c(=O)c(C(=O)OC)c[nH]c2cc1N(CC)CC`: 91.6%. With `CCOC(=O)C1CCN(S(=O)(=O)/N=C2/NC(=O)NC2=C(Cl)Cl)CC1` the figure was -45.9% (active).

Regarding `COc1cc(CCC[P+](c2ccccc2)(c2ccccc2)c2ccccc2)c(OC)c(OC)c1OC`, the growth was 65.7%.

On to `CSc1ccc(Cl)c(C(=O)Nc2sccc2C(N)=O)c1`, for which the growth is 91.3%.

For `Cn1cc(-c2nnc(-c3cn(C)c4ncc(Br)cc34)o2)c2ccccc21`, the growth was 99%. Next, `COC1=CC(c2ccc[nH]2)=N/C1=C\c1[nH]c(C)c(CC(=O)OCc2ccccc2)c1C`: -29.2% (active). In the case of `COC1=C(C)C(=O)N2[C@@H]1[C@H](c1ccccc1)OC21C=CC(=O)C=C1`, the growth is -11.2% (active).

The values are drawn from PubChem BioAssay (NCI).
